# Test results reported in PubChem BioAssay AID1159580 (chemical genetic matrix, 2015).
# Out of some 5,500 compounds screened, about 2,000 (36%) were called active. Not shown: some 18% with an inconclusive outcome. The list shows a part of the results. Values without a mark were called inactive. No stated cut-off is given here; in the data, active means normalized growth mostly below about 0.91 (no sharp cut-off); inconclusive means no clear call, values can overlap the other calls; inactive means mostly above about 0.92.
# Test: chemical genetic growth profiling, strain panel (AID 1159580);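 further: tested at 20 µM; growth read once vehicle control cultures reached saturation at 30 °C; 1 = growth at the plate median or of vehicle wells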
# Conditions: S. cerevisiae deletion strains, growth OD
compound,measurement,setting,value
CO/N=C1/CN(c2nc3c(cc2F)c(=O)c(C(=O)O)cn3C2CC2)CC1CN (centres undefined),normalized growth,"locus YAL021C, strain ccr4, stronger effect = lower value",1
same,normalized growth,"locus YAL026C, strain drs2, stronger effect = lower value",1.02
same,normalized growth,"locus YAL030W, strain snc1, stronger effect = lower value",0.992
same,normalized growth,"locus YBL061C, strain skt5, stronger effect = lower value",0.99
same,normalized growth,"locus YBR009C, strain hhf1, stronger effect = lower value",0.953
same,normalized growth,"locus YBR023C, strain chs3, stronger effect = lower value",1.02
same,normalized growth,"locus YBR171W, strain sec66, stronger effect = lower value",1.02
same,normalized growth,"locus YBR231C, strain swc5, stronger effect = lower value",0.998
same,normalized growth,"locus YBR279W, strain paf1, stronger effect = lower value",1.02
same,normalized growth,"locus YCL011C, strain gbp2, stronger effect = lower value",1.01
same,normalized growth,"locus YCL016C, strain dcc1, stronger effect = lower value",0.973
same,normalized growth,"locus YCL069W, strain vba3, stronger effect = lower value",1.02
same,normalized growth,"locus YCR088W, strain abp1, stronger effect = lower value",1.02
same,normalized growth,"locus YDL005C, strain med2, stronger effect = lower value",1.04
same,normalized growth,"locus YDL040C, strain nat1, stronger effect = lower value",1
same,normalized growth,"locus YDR001C, strain nth1, stronger effect = lower value",1.02
same,normalized growth,"locus YDR069C, strain doa4, stronger effect = lower value",0.979
same,normalized growth,"locus YDR137W, strain rgp1, stronger effect = lower value",1.07
same,normalized growth,"locus YDR159W, strain sac3, stronger effect = lower value",0.975
same,normalized growth,"locus YDR195W, strain ref2",0.979
same,normalized growth,"locus YDR297W, strain sur2, stronger effect = lower value",1
same,normalized growth,"locus YDR334W, strain swr1, stronger effect = lower value",1.02
same,normalized growth,"locus YDR335W, strain msn5, stronger effect = lower value",1.01
same,normalized growth,"locus YDR392W, strain spt3, stronger effect = lower value",0.937
same,normalized growth,"locus YEL003W, strain gim4, stronger effect = lower value",1.03
same,normalized growth,"locus YEL037C, strain rad23, stronger effect = lower value",1.02
same,normalized growth,"locus YEL061C, strain CIN8 (second series), stronger effect = lower value",1.01
same,normalized growth,"locus YER015W, strain faa2, stronger effect = lower value",1.01
same,normalized growth,"locus YER016W, strain bim1, stronger effect = lower value",1.04
same,normalized growth,"locus YER111C, strain swi4, stronger effect = lower value",1.03
same,normalized growth,"locus YER155C, strain BEM2 (second series), stronger effect = lower value",0.977
same,normalized growth,"locus YFR010W, strain ubp6, stronger effect = lower value",0.982
same,normalized growth,"locus YGL167C, strain pmr1, stronger effect = lower value",1.01
same,normalized growth,"locus YGL173C, strain kem1, stronger effect = lower value",0.987
same,normalized growth,"locus YGL227W, strain vid30, stronger effect = lower value",1.01
same,normalized growth,"locus YGL240W, strain doc1, stronger effect = lower value",0.967
same,normalized growth,"locus YGL253W, strain hxk2, stronger effect = lower value",1.02
same,normalized growth,"locus YHR013C, strain ard1, stronger effect = lower value",1.02
same,normalized growth,"locus YHR027C, strain rpn1, stronger effect = lower value",1
same,normalized growth,"locus YHR030C, strain SLT2, stronger effect = lower value",0.983
same,normalized growth,"locus YHR079C, strain IRE1, stronger effect = lower value",0.949
same,normalized growth,"locus YHR142W, strain chs7, stronger effect = lower value",1.02
same,normalized growth,"locus YJL092W, strain hpr5, stronger effect = lower value",0.973
same,normalized growth,"locus YJL095W, strain BCK1 (second series), stronger effect = lower value",0.992
same,normalized growth,"locus YJL095W, strain BCK1, stronger effect = lower value",0.98
same,normalized growth,"locus YJL115W, strain asf1, stronger effect = lower value",0.956
same,normalized growth,"locus YJL129C, strain trk1, stronger effect = lower value",0.997
same,normalized growth,"locus YJL154C, strain vps35, stronger effect = lower value",1.02
same,normalized growth,"locus YJL164C, strain tpk1, stronger effect = lower value",0.985
same,normalized growth,"locus YJL166W, strain qcr8, stronger effect = lower value",0.998
same,normalized growth,"locus YJL187C, strain SWE1, stronger effect = lower value",0.998
same,normalized growth,"locus YJR066W, strain TOR1, stronger effect = lower value",0.949
same,normalized growth,"locus YKL160W, strain elf1, stronger effect = lower value",1.02
same,normalized growth,"locus YKR026C, strain gcn3, stronger effect = lower value",1.01
same,normalized growth,"locus YKR091W, strain srl3, stronger effect = lower value",1.01
same,normalized growth,"locus YLL001W, strain dnm1, stronger effect = lower value",0.98
same,normalized growth,"locus YLL026W, stronger effect = lower value",1.01
same,normalized growth,"locus YLL041C, strain sdh2, stronger effect = lower value",1.02
same,normalized growth,"locus YLR027C, strain aat2, stronger effect = lower value",1.01
same,normalized growth,"locus YLR113W, strain HOG1, stronger effect = lower value",0.999
same,normalized growth,"locus YLR221C, strain rsa3, stronger effect = lower value",0.98
same,normalized growth,"locus YLR258W, strain gsy2, stronger effect = lower value",1.02
same,normalized growth,"locus YLR262C, strain YPT6 (second series), stronger effect = lower value",0.978
same,normalized growth,"locus YLR320W, strain mms22, stronger effect = lower value",0.707 (active)
same,normalized growth,"locus YLR342W, strain FKS1, stronger effect = lower value",0.958
same,normalized growth,"locus YLR357W, strain rsc2, stronger effect = lower value",0.981
same,normalized growth,"locus YLR370C, strain arc18, stronger effect = lower value",1.02
same,normalized growth,"locus YLR384C, strain iki3, stronger effect = lower value",1.01
same,normalized growth,"locus YML120C, strain ndi1, stronger effect = lower value",0.998
same,normalized growth,"locus YMR058W, strain fet3, stronger effect = lower value",0.816 (active)
same,normalized growth,"locus YMR125W, strain sto1, stronger effect = lower value",1.02
same,normalized growth,"locus YMR129W, stronger effect = lower value",1.01
same,normalized growth,"locus YMR205C, strain PFK2, stronger effect = lower value",1.01
same,normalized growth,"locus YMR231W, strain pep5, stronger effect = lower value",1.01
same,normalized growth,"locus YNL071W, strain lat1, stronger effect = lower value",1.02
same,normalized growth,"locus YNL183C, strain NPR1, stronger effect = lower value",0.903
same,normalized growth,"locus YNL209W, strain ssb2, stronger effect = lower value",1.01
same,normalized growth,"locus YNL248C, strain rpa49, stronger effect = lower value",1.02
same,normalized growth,"locus YNL322C, strain KRE1 (second series), stronger effect = lower value",1.03
same,normalized growth,"locus YNR049C, strain mso1, stronger effect = lower value",1.01
same,normalized growth,"locus YOR001W, strain rrp6, stronger effect = lower value",1.01
same,normalized growth,"locus YOR070C, strain gyp1, stronger effect = lower value",1
same,normalized growth,"locus YOR080W, strain dia2, stronger effect = lower value",0.974
same,normalized growth,"locus YOR083W, strain WHI5, stronger effect = lower value",0.987
same,normalized growth,"locus YOR106W, strain vam3, stronger effect = lower value",0.993
same,normalized growth,"locus YOR231W, strain MKK1, stronger effect = lower value",0.989
same,normalized growth,"locus YOR265W, strain rbl2, stronger effect = lower value",1.01
same,normalized growth,"locus YOR270C, strain vph1, stronger effect = lower value",1.03
same,normalized growth,"locus YOR290C, strain snf2, stronger effect = lower value",1.03
same,normalized growth,"locus YPL051W, strain arl3, stronger effect = lower value",1
same,normalized growth,"locus YPL078C, strain atp4, stronger effect = lower value",1.04
same,normalized growth,"locus YPL106C, strain sse1, stronger effect = lower value",1.01
same,normalized growth,"locus YPL240C, strain hsp82, stronger effect = lower value",1.02
same,normalized growth,"locus YPL256C, strain CLN2, stronger effect = lower value",1
